Reference: PubChem BioAssay (NCI)
The panel holds about 83,000 compounds, 20% with a hit somewhere; the sample as a whole holds those more often.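 Single-dose data. Exposure time 48 hours. Values below 10 considered active.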 Unmarked numbers belong to inactive results. Active and inactive are the calls of the source.

What follows are compounds tested on HL-60(TB) leukemia (assay: NCI-60 one-dose screen, 48 h (100 = growth as untreated, 0 = no growth, -100 = all killed)). Conditions: 10 µM unless noted.

| Compound | growth |
| --- | --- |
| Brc1cccc(-n2ncc3c(Nc4ccc(-c5nnc(-c6ccccc6)o5)cc4)ncnc32)c1 | 122% |
| COc1cnc2c(c1)C(=O)c1c-2n(CCCNC2=NCCS2)c(=O)c2cc(F)ccc12 | -45.5% (active) |
| NC(=NCc1ccccc1)C(N=Nc1ccccc1)C(=O)NCc1ccccc1 (stereo not given) | 72% |
| O=C(Nc1ccc(Oc2ccc(Nc3nc4ccccc4s3)cc2)cc1)Nc1ccc(Cl)c(C(F)(F)F)c1 | -19.3% (active) |
| CCOC(=O)c1c(C(F)(F)F)n([O-])c2ccc(OC)cc2[n+]1=O | -9.6% (active) |
| Nc1nc(SCc2ccccc2)c2ncn(C3CCCC3)c2n1 | 75.2% |
| COc1ccc(SC2c3ccc(C)cc3Oc3nc(N)c(C#N)c(N)c32)cc1 (stereo not given) | -53.4% (active) |
| COc1cc(OC)c(/C=C/C(=O)c2c(N)cc(OC)cc2OC)c(OC)c1 | 12.7% |
| O=c1nc2n(nc1/C=C/c1ccco1)CC(c1ccc(Cl)cc1)=NN2 | 70.1% |
| Oc1cccnc1CN1CCCC1 | 100% |
| Fc1ccc(Nc2ccnc(N3CCN(c4ccnc5cc(Cl)ccc45)CC3)n2)cc1 | 15.9% |
| N#CC(C#N)N=Nc1ccc(Cl)cc1 | -26.8% (active) |
| O=C1CC(=O)N(c2ccccc2)O1 | 103% |
| CCOC(=O)c1c(C)nc2c(c1N)C(=O)C(=O)N2CCc1ccc(OC)c(OC)c1 | 65.6% |
| Cn1cc(-c2csc(-c3cn(CCN)c4ccc(Br)cc34)n2)c2cccnc21 | 41% |
| O=C1Cc2cc(O)ccc2O1 | 100% |
| Oc1ccccc1C=Nc1ccc(N2CCN(c3ccccc3)CC2)cc1 | 54.6% |
| O=C1/C(=C\c2ccccc2)CN(C(=O)c2ccccc2F)C/C1=C\c1ccccc1 | 10.1% |
| C/C=C/c1cc2c(c(=O)o1)C(=O)[C@@H](O)[C@H](C)O2 | -22% (active) |
| COc1cc2nc(Cl)nc(Nc3cccc(C(=O)/C=C/c4ccccc4)c3)c2cc1OC | 70.1% |

| Compound | growth |
| --- | --- |
| C[C@H](C(=O)N[C@@H](Cc1ccc(-c2ccccc2)cc1)C(=O)NC1CC(C)(C)NC(C)(C)C1)c1ccc(-c2ccccc2)c(F)c1 | -59.1% (active) |
| CC1(C)OC(=O)C(=Cc2ccccc2Br)C(=O)O1 | 98.5% |
| COc1ccc(C(=O)COc2cccc(/C=C3\CSc4ccc(Cl)cc4C3=O)c2)cc1 | 81.8% |
| CC(C)CC(NC(=O)C(CCCN=C(N)N)NC(=O)OCc1ccccc1)C(=O)NC(CNC(=O)/C=C/c1ccccc1)C(C)C (stereo not given) | 102% |
| CCOC(=O)c1cc(-c2ccc(OC)cc2)[nH]c1NNC(=O)CCOC | 90.8% |
| COc1cc(Cl)cc(-c2nn(C(=O)NS(=O)(=O)c3ccc(Cl)cc3)cc2-c2ccncc2)c1 | 94.8% |
| O=C(CCCSc1nc(-c2ccccc2)cc(-c2ccccc2)n1)NO | -26.2% (active) |
| Fc1ccc(/C=N/n2c(-c3cc(Cl)cc(Cl)c3Cl)nn(CNc3ccc(Cl)nn3)c2=S)cc1 | 90.1% |
| O=C(COc1ccc(/C=C2\Cc3ccccc3C2=O)cc1)c1ccc(Cl)cc1 | 118% |
| CCCCCCCCCCCCCCCC(=O)NS(=O)(=O)OC[C@H]1O[C@@H](n2cnc3c(N)ncnc32)[C@H](O)[C@@H]1O | -11.6% (active) |
| O=C1NC(=S)N[C@H]1CC(=O)n1cnc2ccccc21 | 109% |
| CCOC(=O)c1ccc2c(c1)nc(/C=C/c1ccc(Cl)cc1)n2-c1cc(C(C)(C)C)[nH]n1 | 73.1% |
| COc1cc(-c2nc3sc(C)cn3c2/C=C2\C(=O)Nc3ccccc32)c(Br)c(OC)c1OC | -7.35% (active) |
| CC(C)(C)n1cc(-c2ccnc(NCCCNS(=O)(=O)c3ccc(Br)cc3)c2)c(-c2cccc(O)c2)n1 | 3.72% (active) |
| CC(=O)N1N=C(c2ccc(Nc3nc(Nc4ccc(F)cc4)nc(Nc4ccc(F)cc4)n3)cc2)CC1c1ccc(N(C)C)cc1 (stereo not given) | 10% (active) |
| C=C1CC2(OC1=O)C(=O)N(CCCCCCCCCCCCN1C(=O)C3(CC(=C)C(=O)O3)c3ccccc31)c1ccccc12 (stereo not given) | 45.5% |
| COc1ccccc1-c1ccc2nc(NC(=O)Nc3cc(C(F)(F)F)cc(C(F)(F)F)c3)sc2c1 | -34.5% (active) |
| C/C(=N\O)C(=O)NCCCCCC(=O)Nc1ccccc1 | 93.2% |
| COc1ccc(S(=O)(=O)NCCNc2nccc(-c3c(-c4cccc(N)c4)nc4sccn34)n2)cc1 | 116% |
| COc1ccc(-c2nc(/C=C3\SC(=NCc4ccccc4)NC3=O)c3ccccn23)cc1 | -7.59% (active) |
